Rows were chosen to be rich in hits. Some 12% of all compounds tested hit in one or more screens of this group.
G9a block: qHTS Assay for Inhibitors of Histone Lysine Methyltransferase G9a. Histone-lysine N-methyltransferase EHMT2 (Homo sapiens), Q96KQ7. G9a H3K9 monomethylation, AlphaScreen, 2 h. Potency, µM (series often up to 102 µM), most hits filed as inhibitors. hit rate 8.8% among 350,000; further: nearly all actives have a fitted effect of over 75% in size
Target sequence (Q96KQ7 913-1193 limits assumed): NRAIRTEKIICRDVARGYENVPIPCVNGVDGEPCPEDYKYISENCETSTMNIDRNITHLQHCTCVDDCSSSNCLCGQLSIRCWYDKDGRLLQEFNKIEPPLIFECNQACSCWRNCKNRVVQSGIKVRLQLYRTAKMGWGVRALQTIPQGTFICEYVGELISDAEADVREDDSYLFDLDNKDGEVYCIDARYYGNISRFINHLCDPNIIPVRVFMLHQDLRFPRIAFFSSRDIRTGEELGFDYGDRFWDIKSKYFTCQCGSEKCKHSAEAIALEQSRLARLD
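Step 1: enzyme (final 20 nM) with compound, 15 min RT. Step 2: substrate peptide 500 nM and SAM 20 uM, 2 h RT. Step 3: anti-H3K9me1 antibody and AlphaScreen beads, 10 min, then plate read.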
HP1b chromo inh: HTS for Inhibitors of HP1-beta Chromodomain Interactions with Methylated Histone Tails. hit rate 0.56% among 390,000. AlphaScreen HP1-beta / biotin-H3K9me3 peptide binding. Potency, µM (titrated, usually from 114 µM), most hits filed as inhibitors. Chromobox protein homolog 1 (Homo sapiens), P83916; further: nearly all actives have a fitted effect of over 70% in size
Target sequence (P83916 whole entry, looked up): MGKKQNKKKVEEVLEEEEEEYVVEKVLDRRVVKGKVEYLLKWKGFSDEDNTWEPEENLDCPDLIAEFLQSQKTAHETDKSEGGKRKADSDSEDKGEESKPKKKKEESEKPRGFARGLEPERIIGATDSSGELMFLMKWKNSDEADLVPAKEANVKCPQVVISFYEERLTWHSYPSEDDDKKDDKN
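AlphaScreen: HP1-beta (50 nM) preformed 30 min with biotin-H3(1-18)K9me3 peptide (50 nM) in PBS pH 7.4, 0.01% Tween-20. Compound added for 30 min at RT, then streptavidin donor/nickel chelate acceptor beads (10 ug/mL) for 30 min.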
JMJD2A Tudor: qHTS Assay for Inhibitors of JMJD2A-Tudor Domain | Lysine-specific demethylase 4A (Homo sapiens), O75164 | hit rate 4.4% among 390,000 | Potency, µM (doses to about 114 µM), hits mostly inhibitors | AlphaScreen JMJD2A-Tudor / H3K4me3 peptide binding; further: nearly all actives have a fitted effect of over 50% in size
BAZ2B block: qHTS Assay for Inhibitors of BAZ2B. AlphaScreen BAZ2B-H3K14Ac peptide displacement. Potency, µM (doses to about 114 µM), usual class: inhibitors. hit rate 4.4% among 360,000. AID 504333, 2011; further: nearly all actives have a fitted effect of over 60% in size
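Complex of BAZ2B and biotin-H3K14Ac (50 nM apiece) forms over 30 min at RT, then faces library compounds up to 110 uM for another 30 min; AlphaScreen beads added, 20 min dark incubation, luminescence read.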
PLK1 PBD block: qHTS for Inhibitors of PLK1-PDB (polo-like kinase 1 - polo-box domain): Primary Screen; Serine/threonine-protein kinase PLK1 (Homo sapiens), P53350; Plk1 PBD binding of FITC phosphopeptide, fluorescence polarization; Potency, µM, usual class: inhibitors; hit rate 2.8% among 360,000; AID 720504, 2013; further: series mostly up to about 57 µM; nearly all actives have a fitted effect of over 65% in size
PI5P4K alpha inh: qHTS for Inhibitors of phosphatidylinositol 5-phosphate 4-kinase (PI5P4K); Phosphatidylinositol 5-phosphate 4-kinase type-2 alpha (Homo sapiens), P48426; PI5P4Kalpha enzyme, ADP-Glo luminescence, 60 min; active compounds read low; max response, %; hit rate 1.2% among 330,000; AID 652105, 2013; active means max response of -50% or lower; inconclusive means between -30% and -50%; inactive means -30% or higher; further: value at the top dose of about 77 µM
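Human PI5P4Kalpha with substrate in 0.038 M HEPES pH 7.4, 0.28 mM EGTA, 0.1% CHAPS, 5% DMSO; reaction started with 5 microM ATP (final), 60 min at room temperature. ADP formed read by ADP-Glo luminescence.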
Hits are given with their value; – = inactive; ? = inconclusive; · = no result given; [ ] = another dose, or the depositor's remark. Unless noted, the call rests on the fitted dose curve; in most records, active means well fitted curve in the direction sought with a large enough effect; inconclusive means small, poorly fitted or top-dose-only effect, or another doubt; inactive means no such curve, though single readings can be large; an effect the other way counts as inactive or inconclusive.

SMILES | G9a block | HP1b chromo inh | JMJD2A Tudor | BAZ2B block | PLK1 PBD block | PI5P4K alpha inh
CC(C)(c1ccccc1)c1ccc(OCC(O)CNC2CCN(Cc3ccccc3)CC2)cc1 (configuration not stated) | 39.8µM | ? | 2.82µM | 50.1µM | – | –
CCN(CCNC(=O)C1CCN(S(=O)(=O)c2cccc3nsnc23)CC1)c1ccccc1 | 50µM | – | ? | ? | – | –
Clc1nc(NCC2CCCO2)c2[nH]cnc2n1 (configuration not stated) | · | – | – | · | · | ·
Cc1cc(C)n(CC(=O)NNC(=O)c2ccc(NC(=O)CC#N)cc2)n1 | ? | – | – | – | – | –
N#Cc1c(N)nc(N)nc1Nc1ccc(Br)cc1 | ? | – | – | – | – | -52
C/C(=C\C(=O)c1sccc1Cl)N(C)C | – | – | – | ? | – | –
CC(NC(=O)c1ccc2c(c1)N(Cc1cccc(F)c1)C(=O)c1ccccc1S2)c1ccccc1 (configuration not stated) | – | – | – | – | · | ·
CN(C)c1ccc(/C=C(\NC(=O)c2ccccc2)C(=O)NCCCn2ccnc2)cc1 | 50µM | – | 50µM | 28µM | – | –
CCN(CC)c1ccc(S(=O)(=O)N2CCOCC2)cc1NC(=O)C1CC1 | –[2.33 µM] | – | – | – | – | –
CCOc1cccc(CN2CCC(n3nccc3NC(=O)CCCc3ccccc3)CC2)c1 | · | – | ? | – | – | –
COc1ccccc1NS(=O)(=O)c1cc(NC(=O)C(C)(C)C)ccc1N1CCOCC1 | –[0.501 µM] | – | – | – | – | –
Cn1nnc2c(NCc3c(F)cccc3F)ncnc21 | – | – | – | – | · | ·
CC(=O)N1CCc2cc(S(=O)(=O)CCC(=O)Nc3ccc(C)cc3Br)ccc21 | ? | – | – | · | · | ·
Cc1cc[n+](-c2[nH]c(=O)sc2/C=N/N=C(\[O-])c2ccncc2)cc1C | – | – | – | ? | – | –
Cc1nn(-c2ccccc2)c(Cl)c1C1C(C#N)=C(N)Oc2n[nH]c(C)c21 (configuration not stated) | ? | – | –[11.4 µM] | – | 23.8µM | –
CN(CCOc1ccccc1)CC(=O)Nc1cccc(Br)c1 | 11.2µM | – | 1.58µM | ? | – | –
Cc1ccccc1Cn1c(=O)n(CCCCC(=O)NCc2ccc3c(c2)OCO3)c(=O)c2ccccc21 | – | – | – | – | · | ·
O=C(c1cccc(Cl)c1)N1CCC(c2nc3c(nnn3Cc3ccc(F)cc3F)c(=O)[nH]2)CC1 | – | – | – | – | · | ·
O=C(CCCOc1ccc(Cl)cc1Cl)NCCc1ccccn1 | – | – | – | – | – | –
O=C(NCc1ccco1)c1ccccc1NS(=O)(=O)c1ccc(Cl)s1 | 20µM | – | ? | ? | ? | –
Cc1occc1C(=O)NCCc1ccc(Cl)cc1 | 79.4µM | – | – | – | – | ·
COc1cc(OC)cc(C(=O)Nc2ccn(C)n2)c1 | –[12.7 µM] | – | – | – | – | –
Cc1ccc(C)c(S(=O)(=O)N/N=C/c2cccnc2)c1 | ? | – | – | – | – | –
O=C(NCC(=O)N1CCCCCCC1)c1cccc([N+](=O)[O-])c1 | 1.3µM | – | – | – | – | –
O=C1C(c2ccc(F)cc2)N(CCc2ccc(Cl)cc2)C(=O)CN1C1CCCCCC1 (configuration not stated) | ? | – | – | – | · | ·
O=C(NCc1cccc(Cl)c1)c1ccc(NC(=O)N2CC3CCCN3c3ccccc32)cc1 (configuration not stated) | 10µM | – | ? | ? | · | ·
CC[C@@]12C(=O)N(c3cccc(Cl)c3)C(=O)N1[C@H](c1ccc(Br)cc1)[C@@H]1C(=O)N(C(C)(C)C)C(=O)[C@@H]12 | –[2.33 µM] | – | 79µM | – | – | ?
Cc1cc([N+](=O)[O-])cc([N+](=O)[O-])c1NCC(C)C | 15.8µM | 39.8µM | 44.7µM | 12.6µM | – | –

Screening results: PubChem BioAssay, National Center for Advancing Translational Sciences (NCATS)
